Results published in PubChem BioAssay AID652195 (Johns Hopkins Ion Channel Center, 2013).
The source made the active and inactive calls.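 How the source made its calls: active means peak TRPC6 channel inhibition above 30% at some tested dose, with a fitted dose response curve; inactive means no inhibition at any dose or no curve fitted.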

Molecular target: Short transient receptor potential channel 6 (Mus musculus) (UniProt Q61143)
Experiment: TRPC6 inhibition potency of TRPC4 inhibitor analogs, dose response, selectivity assay for selective TRPC4 inhibitor project, HEK293 cells, membrane potential dye, quadruplicate (AID 652195)
Conditions: FDSS; series mostly up to 20 µM

Sequence of Short transient receptor potential channel 6 (Mus musculus) (Q61143 whole entry, looked up): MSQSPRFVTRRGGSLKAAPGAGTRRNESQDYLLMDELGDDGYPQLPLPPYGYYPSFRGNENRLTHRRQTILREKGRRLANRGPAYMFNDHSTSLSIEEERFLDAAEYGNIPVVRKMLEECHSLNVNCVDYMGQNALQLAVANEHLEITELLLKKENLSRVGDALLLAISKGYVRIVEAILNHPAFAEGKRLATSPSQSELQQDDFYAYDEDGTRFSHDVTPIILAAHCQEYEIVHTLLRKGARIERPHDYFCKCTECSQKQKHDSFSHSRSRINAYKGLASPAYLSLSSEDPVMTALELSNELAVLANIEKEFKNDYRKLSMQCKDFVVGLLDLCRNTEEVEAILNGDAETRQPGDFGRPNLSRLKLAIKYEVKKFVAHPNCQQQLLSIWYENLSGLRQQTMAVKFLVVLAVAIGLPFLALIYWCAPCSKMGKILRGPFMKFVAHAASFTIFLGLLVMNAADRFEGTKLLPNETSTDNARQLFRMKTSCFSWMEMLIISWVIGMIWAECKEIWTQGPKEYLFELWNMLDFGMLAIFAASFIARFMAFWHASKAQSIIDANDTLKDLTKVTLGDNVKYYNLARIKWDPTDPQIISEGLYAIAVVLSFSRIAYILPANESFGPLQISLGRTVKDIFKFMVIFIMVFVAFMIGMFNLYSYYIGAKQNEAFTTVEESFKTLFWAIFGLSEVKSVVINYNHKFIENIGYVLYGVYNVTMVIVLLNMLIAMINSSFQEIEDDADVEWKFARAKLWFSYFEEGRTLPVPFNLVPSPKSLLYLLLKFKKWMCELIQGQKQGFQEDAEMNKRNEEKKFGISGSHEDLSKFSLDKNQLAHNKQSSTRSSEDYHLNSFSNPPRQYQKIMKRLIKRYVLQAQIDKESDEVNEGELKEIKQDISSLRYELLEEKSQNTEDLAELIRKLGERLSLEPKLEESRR

outcome, inactive:
Cc1cc(N2CCC(=O)CC2)nc2ccccc12
FC1CCCN(c2ccc3ccccc3n2)C1 (centres undefined)
C[C@H]1CCCN1c1ccc2ccccc2n1
Cc1cc(-n2ccnc2)nc2ccccc12
OC1CCN(c2ccc3ccccc3n2)CC1
FC1CCN(c2ccc3ccccc3n2)CC1
Cc1cc(-n2cccn2)nc2ccccc12
Cc1cc(N2CCCC(F)C2)nc2ccccc12 (centres undefined)
c1ccc2nc(N3CCCC3)ccc2c1
Cc1cc(N2CCC(O)C2)nc2ccccc12 (centres undefined)
Cc1cc(N(C)C)nc2ccccc12
Cc1cc(-n2cccc2)nc2ccccc12
Cc1cc(N2CCC(F)(F)CC2)nc2ccccc12
O=C1CCN(c2ccc3ccccc3n2)CC1
OC1CCN(c2ccc3ccccc3n2)C1 (centres undefined)
FC1(F)CCN(c2ccc3ccccc3n2)CC1
Cc1cc(N2CCC(O)CC2)nc2ccccc12
Cc1cc(N2CCC(F)CC2)nc2ccccc12
OC1CCCN(c2ccc3ccccc3n2)C1 (centres undefined)
